Test results published in PubChem BioAssay (NCI).
Compounds without any hit were thinned out: in the full panel of roughly 79,000, 15% have a hit. Calls of active or inactive are those of the source. No stated cut-off is given here; in the data, active means growth inhibition above about 70%; inactive means the rest.

Key:
[1] = NCI Yeast Anticancer Drug Screen. Data for the rad52 strain (AID 147);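 further: 0% = growth of vehicle-treated control cultures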; conditions: S. cerevisiae rad52 mutant growth inhibition, active compounds read high
Method in brief: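 Read-out: growth inhibition versus vehicle-treated controls. Cells were a DNA repair-deficient yeast strain treated with compounds.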

[2] = NCI Yeast Anticancer Drug Screen. Data for the wt1 strain (AID 149);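 further: 0% = growth of vehicle-treated wt1 cultures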; conditions: S. cerevisiae wt1 strain (SPY 50644) growth inhibition, active compounds read high
Method in brief: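 Yeast wt1 strain exposed to compounds; growth inhibition measured relative to vehicle-treated controls.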

[3] = NCI Yeast Anticancer Drug Screen. Data for the rad50EPP+ strain (AID 151);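 further: 0% = growth of vehicle-treated control cultures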; conditions: S. cerevisiae rad50 mutant strain, active compounds read high
Method in brief: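 Growth inhibition read against vehicle controls in rad50EPP+ yeast, a strain altered in DNA damage repair, after compound exposure.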

[4] = NCI Yeast Anticancer Drug Screen. Data for the rad50 strain (AID 155);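 further: 0% = growth of vehicle-only cultures of the same strain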; conditions: S. cerevisiae rad50 strain growth inhibition, active compounds read high
Method in brief: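 Yeast carrying a defined DNA repair defect were exposed to test compounds, and growth was compared with vehicle-treated controls to give percent inhibition.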

[5] = NCI Yeast Anticancer Drug Screen. Data for the mec2-1 strain (AID 157); conditions: S. cerevisiae mec2-1 strain, active compounds read high
Method in brief: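 Yeast mec2-1 mutant treated with compound. Readout: growth inhibition vs vehicle controls.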

[6] = NCI Yeast Anticancer Drug Screen. Data for the rad14 strain (AID 159);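 further: 0% = growth of vehicle-treated control cultures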; conditions: S. cerevisiae rad14 strain growth inhibition, active compounds read high
Method in brief: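 Yeast cells carrying a defined DNA-repair defect were exposed to compounds, and growth inhibition was calculated relative to vehicle-treated control cultures.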

[7] = NCI Yeast Anticancer Drug Screen. Data for the sgs1 mgt1 strain (AID 161);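 further: 0% = growth of cultures given vehicle only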; conditions: S. cerevisiae sgs1 mgt1 strain, active compounds read high
Method in brief: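 Read-out: growth inhibition vs vehicle controls. Cells: mutant yeast strain deficient in DNA damage repair.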

[8] = NCI Yeast Anticancer Drug Screen. Data for the CLN2oe strain (AID 163);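 further: 0% = growth of vehicle-only control cultures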; conditions: S. cerevisiae CLN2oe strain, active compounds read high
Method in brief: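 Read-out: yeast growth inhibition, expressed relative to vehicle-only controls. The strain bears an engineered cell-cycle alteration.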

[9] = NCI Yeast Anticancer Drug Screen. Data for the cln2 rad14 strain (AID 165);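 further: 0% = growth equal to vehicle treated cultures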; conditions: S. cerevisiae cln2 rad14 strain, active compounds read high
Method in brief: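 cln2 rad14 yeast strain; compound exposure; growth inhibition read vs vehicle controls.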

[10] = NCI Yeast Anticancer Drug Screen. Data for the bub3 strain (AID 167); conditions: S. cerevisiae bub3 mutant strain, active compounds read high
Method in brief: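 Compounds were applied to a genetically altered yeast strain carrying a cell-cycle control defect. Growth inhibition was scored against vehicle-treated controls.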

[11] = NCI Yeast Anticancer Drug Screen. Data for the wt2 strain (AID 169);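 further: 0% = growth of vehicle-treated yeast cultures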; conditions: S. cerevisiae wt2 strain growth inhibition, active compounds read high
Method in brief: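 Read-out: growth inhibition versus vehicle-treated control cultures after compound exposure of the yeast strain.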

[12] = NCI Yeast Anticancer Drug Screen. Data for the mlh1 strain (AID 171);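 further: 0% = growth of vehicle-treated control cultures of the same strain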; conditions: S. cerevisiae mlh1 strain growth inhibition, active compounds read high
Method in brief: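 Read-out: growth inhibition versus vehicle controls. Strain: engineered yeast with a defined DNA repair or cell cycle defect, compound-treated.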

[13] = NCI Yeast Anticancer Drug Screen. Data for the sgs1 strain (AID 173);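 further: 0% = growth of vehicle-only control cultures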; conditions: S. cerevisiae sgs1 mutant, active compounds read high
Method in brief: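 Read-out: yeast growth inhibition relative to vehicle controls, following compound exposure of a strain with a defined DNA repair/cell cycle alteration.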

[14] = NCI Yeast Anticancer Drug Screen. Data for the mlh1 rad18 strain (AID 175); conditions: S. cerevisiae mlh1 rad18 strain growth inhibition, active compounds read high
Method in brief: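 Yeast w/ defined DNA-repair lesions; compound exposure; growth vs vehicle controls → % inhibition.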

[15] = NCI Yeast Anticancer Drug Screen. Data for the rad18 strain (AID 177); conditions: S. cerevisiae rad18 mutant growth inhibition, active compounds read high
Method in brief: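 Readout: growth inhibition vs vehicle controls. Cells: genetically altered yeast strain, DNA repair defect.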

[16] = at 5.0 µM (retest, dose inferred, filed as 0.5)
[17] = at 50.0 µM (retest, dose inferred, filed as 5.0)

Measured: growth inhibition

Oc1ccc(Br)cc1C=NC1CCCCC1
active: [1]; at 33.0 µM 95% | [1]; at 100.0 µM 98% | [2]; at 33.0 µM 91% | [2]; at 100.0 µM 99% | [3]; at 33.0 µM 74% | [3]; at 100.0 µM 93% | [4]; at 33.0 µM 97% | [4]; at 50.0 µM 78.9% | [4]; at 100.0 µM 97% | [5]; at 33.0 µM 94% | [5]; at 50.0 µM 88.5% | [5]; at 100.0 µM 99% | [6]; at 11.0 µM 85% | [6]; at 33.0 µM 99% | [6]; at 100.0 µM 99% | [7]; [17] 99% | [7]; at 50.0 µM 85.3% | [8]; at 100.0 µM 98% | [9]; [17] 99% | [10]; [17] 99% | [10]; at 50.0 µM 87% | [10]; at 100.0 µM 97% | [11]; at 33.0 µM 74% | [11]; at 100.0 µM 99% | [12]; at 33.0 µM 96% | [12]; at 100.0 µM 99% | [13]; at 33.0 µM 92% | [13]; at 100.0 µM 98% | [14]; at 50.0 µM 77% | [15]; at 33.0 µM 92% | [15]; at 100.0 µM 97%
inactive: [1]; at 1.2 µM 0% | [1]; at 3.7 µM 15% | [1]; at 11.0 µM 35% | [2]; at 1.2 µM -24% | [2]; at 3.7 µM -18% | [2]; at 11.0 µM 6% | [3]; at 1.2 µM 3% | [3]; at 3.7 µM 12% | [3]; at 11.0 µM 35% | [4]; at 1.2 µM -14% | [4]; at 3.7 µM -18% | [4]; [16] 44% | [4]; at 11.0 µM 49% | [4]; [17] 45% | [5]; at 1.2 µM -24% | [5]; at 3.7 µM -21% | [5]; [16] 47% | [5]; at 11.0 µM 11% | [5]; [17] 60% | [6]; at 1.2 µM 15% | [6]; at 3.7 µM 24% | [7]; [16] -2% | [8]; at 1.2 µM -3% | [8]; at 3.7 µM 1% | [8]; at 11.0 µM 12% | [8]; at 33.0 µM 39% | [9]; [16] 53% | [9]; at 50.0 µM 57% | [10]; at 1.2 µM -4% | [10]; at 3.7 µM 2% | [10]; [16] 46% | [10]; at 11.0 µM 5% | [10]; at 33.0 µM 59% | [11]; at 1.2 µM -2% | [11]; at 3.7 µM 0% | [11]; at 11.0 µM 15% | [12]; at 1.2 µM -6% | [12]; at 3.7 µM 17% | [12]; at 11.0 µM 59% | [13]; at 1.2 µM 7% | [13]; at 3.7 µM 6% | [13]; at 11.0 µM 39% | [14]; [16] 32% | [14]; [17] 53% | [15]; at 1.2 µM 5% | [15]; at 3.7 µM 11% | [15]; at 11.0 µM 29%

NC(=O)N1c2ccccc2C=Cc2ccccc21
active: [4]; [17] 99% | [5]; [17] 98% | [14]; [17] 100%
inactive: [1]; at 1.2 µM -35% | [1]; at 3.7 µM -36% | [1]; at 11.0 µM -38% | [1]; at 33.0 µM -49% | [1]; at 100.0 µM -41% | [2]; at 1.2 µM -20% | [2]; at 3.7 µM -16% | [2]; at 11.0 µM -24% | [2]; at 33.0 µM -24% | [2]; at 100.0 µM -44% | [3]; at 1.2 µM -49% | [3]; at 3.7 µM -73% | [3]; at 11.0 µM -63% | [3]; at 33.0 µM -91% | [3]; at 100.0 µM -65% | [4]; at 1.2 µM -39% | [4]; at 3.7 µM -14% | [4]; [16] 60% | [4]; at 11.0 µM -24% | [4]; at 33.0 µM -42% | [4]; at 50.0 µM -5.55% | [4]; at 100.0 µM -53% | [5]; at 1.2 µM -63% | [5]; at 3.7 µM -55% | [5]; [16] 63% | [5]; at 11.0 µM -55% | [5]; at 33.0 µM -69% | [5]; at 50.0 µM -3.4% | [5]; at 100.0 µM -68% | [6]; at 1.2 µM -42% | [6]; at 3.7 µM -28% | [6]; at 11.0 µM -41% | [6]; at 33.0 µM -37% | [6]; at 100.0 µM -37% | [7]; [16] -12% | [7]; [17] 29% | [7]; at 50.0 µM 15.4% | [8]; at 1.2 µM 5% | [8]; at 3.7 µM 19% | [8]; at 11.0 µM 15% | [8]; at 33.0 µM 7% | [8]; at 100.0 µM 0% | [9]; [16] 61% | [9]; [17] 38% | [9]; at 50.0 µM 9.25% | [10]; at 1.2 µM -26% | [10]; at 3.7 µM -34% | [10]; [16] -17% | [10]; at 11.0 µM -41% | [10]; at 33.0 µM -43% | [10]; [17] 3% | [10]; at 50.0 µM 15.3% | [10]; at 100.0 µM -39% | [11]; at 1.2 µM -25% | [11]; at 3.7 µM -30% | [11]; at 11.0 µM -37% | [11]; at 33.0 µM -38% | [11]; at 100.0 µM -43% | [12]; at 1.2 µM -45% | [12]; at 3.7 µM -31% | [12]; at 11.0 µM -40% | [12]; at 33.0 µM -62% | [12]; at 100.0 µM -55% | [13]; at 1.2 µM -78% | [13]; at 3.7 µM -54% | [13]; at 11.0 µM -51% | [13]; at 33.0 µM -52% | [13]; at 100.0 µM -45% | [14]; [16] 60% | [14]; at 50.0 µM -6.9% | [15]; at 1.2 µM -49% | [15]; at 3.7 µM -51% | [15]; at 11.0 µM -37% | [15]; at 33.0 µM -64% | [15]; at 100.0 µM -59%
